# Source: the supplement of paper PMC7156485
# ± gives the standard deviation of the averaged measurements.
# System: HCC1569
# Test: cell number relative to DMSO (% of DMSO); higher = more cells (less growth inhibition / toxicity)
# Conditions: concentration: 10 µM; 24 h
# Method in brief: (§1)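 For HCC1569 and TDF cells, compounds at 10 µM were applied for 24 h at 37 °C in triplicate in 384-well plates. Cells were fixed in 3.7% formaldehyde, stained for H1.0 and with DAPI, and imaged at ×10 over six fields per well. The endpoint, H1.0 nuclear intensity or cell number, is shown as percent of the plate control using the median of replicates. Positional effects were smoothed for HCC1569 only.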
# 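Further: TDF denotes transformed human dermal fibroblasts of mesenchymal origin.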
row,SMILES,cell number
1,COc1cc2c(c(OC)c1OC)-c1c(cc(OC)c(OC)c1OC)C[C@](C)(O)[C@@H](C)C2,100
2,COc1cccc(/C=N/CC/N=C/c2cccc(OC)c2[O-])c1[O-].[Cl-].[Mn+2],99.1
3,"Cc1cccc(C(=O)NCN2CCN(c3ccccc3C#N)CC2)c1.O=C(O)C=CC(=O)O [PD 168,077 maleate]",105
4,CCCCCCCCCCCCCCCC(=O)OC(CC(=O)O)C[N+](C)(C)C.[Cl-] (racemic) [Palmitoyl-DL-Carnitine chloride],94.9
5,O=C1CN(/N=C/c2ccc(-c3ccc([N+](=O)[O-])cc3)o2)C([O-])=N1.[Na+],93.8
6,CC1C(NC(=O)C(=NOC(C)(C)C(=O)O)c2csc(N)n2)C(=O)N1S(=O)(=O)O (stereo not drawn) [Aztreonam],105
7,O=C(COc1ccc(Cl)cc1)NC1CCC(NC(=O)COc2ccc(Cl)cc2)CC1 (stereo not drawn),104
8,COc1ccc(C2Sc3ccccc3N(CCN(C)C)C(=O)C2OC(C)=O)cc1 (stereo not drawn) [Diltiazem],104
9,Cn1c(=O)c2c(ncn2CC2OCCO2)n(C)c1=O [Doxofylline],103
10,CC(C)NCC(O)COc1cccc2ccccc12.Cl [(S)-Propranolol hydrochloride],74.5
11,COc1cc(CC2C(=O)OCC2Cc2ccc(OC)c(OC)c2)ccc1O (stereo not drawn),80.5
12,COc1ccc(CC(=O)NC(N=C(NC#N)Nc2cccc3ncccc23)C(C)(C)C)cc1OC (stereo not drawn),99.9
13,"Cl.FC(F)(F)c1cc(COC2CCCNC2c2ccccc2)cc(C(F)(F)F)c1 [L-733,060 hydrochloride]",91.2
14,COc1ccc(C2CNC(=O)C2)cc1OC1CCCC1 (stereo not drawn) [Rolipram],101 ± 1.8
15,O=c1[nH]c2ccccc2c2ccccc12 [6(5H)-Phenanthridinone],100
16,Cl.Cl.c1ccc2c3c([nH]c2c1)C1C2CCC(C4CCCNC42)N1CC3 (stereo not drawn),99.8
17,OCC1OC(n2cnc3c(Nc4ccccc4)ncnc32)C(O)C1O (stereo not drawn) [N6-Phenyladenosine],101
18,NCCC(O)(P(=O)([O-])O)P(=O)([O-])O.O.O.O.O.O.[Na+].[Na+] [Pamidronate.2Na.5H2O],101
19,O=c1c(O)c(-c2ccc(O)c(O)c2)oc2cc(O)ccc12 [Fisetin],95.8
20,C[N+](C)(C)CCOC(=O)CCC(=O)OCC[N+](C)(C)C.[Cl-].[Cl-] [Succinylcholine chloride],100

row,SMILES,cell number
1,CCCCCC=CCC1OC1C(O)C=CCC=CCCCC(=O)O (stereo not drawn) [Hepoxilin B3],102
2,C1COC(NC(C2CC2)C2CC2)=N1 [Rilmenidine hemifumarate],95.7
3,COC(=O)Nc1nc2ccc(Sc3ccccc3)cc2[nH]1 [Fenbendazole],64
4,N=c1nc(N2CCCCC2)cc(N)n1O [Minoxidil],99.9 ± 3.1
5,"Cc1cc2cc3c(C)cc(=O)oc3c(C)c2o1 [4,5',8-Trimethylpsoralen]",97.9
6,O=C(Nc1cccc(Nc2ncc(Br)c(NCCc3cnc[nH]3)n2)c1)N1CCCC1,51.2
7,NC(=O)c1cccc(NC(=O)/C=C/c2c[nH]c3ccccc23)c1 [(E)-3-(3-(1H-indol-3-yl)acrylamido)benzamide],97.9
8,CC(=O)OC1(C(C)=O)CCC2C3C=C(Cl)C4=CC(=O)C5CC5C4(C)C3CCC21C (stereo not drawn) [Cyproterone Acetate],107
9,CCc1ccc(CCOc2ccc(CC3SC(=O)NC3=O)cc2)nc1 (stereo not drawn) [Pioglitazone],102
10,"O=C(O)c1ccc(SC2=NS(=O)(=O)c3ccccc32)cc1 [4-((1,1-dioxidobenzo[d]isothiazol-3-yl)thio)benzoic acid]",100
11,CC1=CCCC(C)(O)C=CC(C(C)C)C(OC(=O)c2ccc(O)cc2)C1 (stereo not drawn) [Feroline],102
12,CN(C)CC=C(c1ccc(Br)cc1)c1cccnc1.Cl.Cl [Zimelidine dihydrochloride],99
13,N=c1ccn2c(n1)OC1C(O)C(CO)OC12 (stereo not drawn) [Cyclocytidine],76.4
14,COc1cc(O)c(C(=O)C=Cc2ccccc2)c(OC)c1 [Flavokawain B],75.4
15,Cc1ncc([N+](=O)[O-])n1CCO [Metronidazole],102
16,Cl.NO [Hydroxylamine hydrochloride],96.2
17,CN(C)c1ccc(O)c2c1CC1CC3C(N(C)C)C(=O)C(C(N)=O)=C(O)C3(O)C(=O)C1=C2O (stereo not drawn) [Minocycline],107
18,NC1CCN(O)C1=O (racemic),101
19,"CCCCCCC=CC=CCCCCCCCC(=O)O [(9Z,11E)-Octadecadienoic acid]",97.6

# System: TDF
# Test: as above
# Conditions: concentration: 10 µM; 24 h
# Method in brief: as §1
row,SMILES,cell number
1,COc1cc2c(c(OC)c1OC)-c1c(cc(OC)c(OC)c1OC)C[C@](C)(O)[C@@H](C)C2,108
2,COc1cccc(/C=N/CC/N=C/c2cccc(OC)c2[O-])c1[O-].[Cl-].[Mn+2],98.1
3,"Cc1cccc(C(=O)NCN2CCN(c3ccccc3C#N)CC2)c1.O=C(O)C=CC(=O)O [PD 168,077 maleate]",107
4,CCCCCCCCCCCCCCCC(=O)OC(CC(=O)O)C[N+](C)(C)C.[Cl-] (racemic) [Palmitoyl-DL-Carnitine chloride],101
5,O=C1CN(/N=C/c2ccc(-c3ccc([N+](=O)[O-])cc3)o2)C([O-])=N1.[Na+],104
6,CC1C(NC(=O)C(=NOC(C)(C)C(=O)O)c2csc(N)n2)C(=O)N1S(=O)(=O)O (stereo not drawn) [Aztreonam],105
7,O=C(COc1ccc(Cl)cc1)NC1CCC(NC(=O)COc2ccc(Cl)cc2)CC1 (stereo not drawn),100
8,COc1ccc(C2Sc3ccccc3N(CCN(C)C)C(=O)C2OC(C)=O)cc1 (stereo not drawn) [Diltiazem],107
9,Cn1c(=O)c2c(ncn2CC2OCCO2)n(C)c1=O [Doxofylline],106
10,CC(C)NCC(O)COc1cccc2ccccc12.Cl [(S)-Propranolol hydrochloride],95.9
11,COc1cc(CC2C(=O)OCC2Cc2ccc(OC)c(OC)c2)ccc1O (stereo not drawn),74.6
12,COc1ccc(CC(=O)NC(N=C(NC#N)Nc2cccc3ncccc23)C(C)(C)C)cc1OC (stereo not drawn),107
13,"Cl.FC(F)(F)c1cc(COC2CCCNC2c2ccccc2)cc(C(F)(F)F)c1 [L-733,060 hydrochloride]",91.3
14,COc1ccc(C2CNC(=O)C2)cc1OC1CCCC1 (stereo not drawn) [Rolipram],108 ± 4.6
15,O=c1[nH]c2ccccc2c2ccccc12 [6(5H)-Phenanthridinone],109
16,Cl.Cl.c1ccc2c3c([nH]c2c1)C1C2CCC(C4CCCNC42)N1CC3 (stereo not drawn),100
17,OCC1OC(n2cnc3c(Nc4ccccc4)ncnc32)C(O)C1O (stereo not drawn) [N6-Phenyladenosine],118
18,NCCC(O)(P(=O)([O-])O)P(=O)([O-])O.O.O.O.O.O.[Na+].[Na+] [Pamidronate.2Na.5H2O],96.8
19,O=c1c(O)c(-c2ccc(O)c(O)c2)oc2cc(O)ccc12 [Fisetin],95.8
20,C[N+](C)(C)CCOC(=O)CCC(=O)OCC[N+](C)(C)C.[Cl-].[Cl-] [Succinylcholine chloride],113

row,SMILES,cell number
1,CCCCCC=CCC1OC1C(O)C=CCC=CCCCC(=O)O (stereo not drawn) [Hepoxilin B3],95
2,C1COC(NC(C2CC2)C2CC2)=N1 [Rilmenidine hemifumarate],108
3,COC(=O)Nc1nc2ccc(Sc3ccccc3)cc2[nH]1 [Fenbendazole],95.7
4,N=c1nc(N2CCCCC2)cc(N)n1O [Minoxidil],105 ± 3.1
5,"Cc1cc2cc3c(C)cc(=O)oc3c(C)c2o1 [4,5',8-Trimethylpsoralen]",102
6,O=C(Nc1cccc(Nc2ncc(Br)c(NCCc3cnc[nH]3)n2)c1)N1CCCC1,33.8
7,NC(=O)c1cccc(NC(=O)/C=C/c2c[nH]c3ccccc23)c1 [(E)-3-(3-(1H-indol-3-yl)acrylamido)benzamide],103
8,CC(=O)OC1(C(C)=O)CCC2C3C=C(Cl)C4=CC(=O)C5CC5C4(C)C3CCC21C (stereo not drawn) [Cyproterone Acetate],93.8
9,CCc1ccc(CCOc2ccc(CC3SC(=O)NC3=O)cc2)nc1 (stereo not drawn) [Pioglitazone],105
10,"O=C(O)c1ccc(SC2=NS(=O)(=O)c3ccccc32)cc1 [4-((1,1-dioxidobenzo[d]isothiazol-3-yl)thio)benzoic acid]",107
11,CC1=CCCC(C)(O)C=CC(C(C)C)C(OC(=O)c2ccc(O)cc2)C1 (stereo not drawn) [Feroline],96
12,CN(C)CC=C(c1ccc(Br)cc1)c1cccnc1.Cl.Cl [Zimelidine dihydrochloride],86.6
13,N=c1ccn2c(n1)OC1C(O)C(CO)OC12 (stereo not drawn) [Cyclocytidine],51.7
14,COc1cc(O)c(C(=O)C=Cc2ccccc2)c(OC)c1 [Flavokawain B],81.6
15,Cc1ncc([N+](=O)[O-])n1CCO [Metronidazole],104
16,Cl.NO [Hydroxylamine hydrochloride],95.5
17,CN(C)c1ccc(O)c2c1CC1CC3C(N(C)C)C(=O)C(C(N)=O)=C(O)C3(O)C(=O)C1=C2O (stereo not drawn) [Minocycline],101
18,NC1CCN(O)C1=O (racemic),104
19,"CCCCCCC=CC=CCCCCCCCC(=O)O [(9Z,11E)-Octadecadienoic acid]",106
